Bioassay records (PubChem BioAssay)
KB-3-1 tox: qHTS assay for MDR1-selective chemotherapeutics: Primary screen using the parental adenocarcinoma cell KB-3-1. KB-3-1 viability, CellTiter-Glo ATP luminescence, 72 h. Potency, µM (doses to about 46.1 µM), hits mostly cytotoxic. hit rate 1.4% among 400,000; note: nearly all actives have a fitted effect of over 60% in size
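KB-3-1 parental drug-naive adenocarcinoma cells in DMEM/10% FBS, incubated 72 h at 37 C with pin-transferred compounds across a concentration series. Viability by CellTiter-Glo luminescence; concentration-response curves fitted after normalization.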
KB-V1 MDR tox: qHTS assay for MDR1-selective chemotherapeutics: Primary screen using the drug-selected MDR subline cells KB-V1. KB-V1 MDR cells viability, CellTiter-Glo, 72 h. Potency, µM (titrated, usually from 46.1 µM), usual class: cytotoxic. hit rate 3.4% among 400,000; note: nearly all actives have a fitted effect of over 60% in size
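KB-V1 MDR subline cells in DMEM (phenol-red free, 10% FBS) exposed to compounds in qHTS concentration series for 72 h at 37 degrees C. Viability read by CellTiter-Glo luminescence; concentration-effect curves fitted after normalization and correction.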
DT40 TDP1 no CPT: qHTS for Inhibitors of human tyrosyl-DNA phosphodiesterase 1 (TDP1): qHTS in cells in absence of CPT; DT40 Tdp1-/- hTDP1 cells, no CPT, ATP luminescence, 48 h; Potency, µM (doses to about 46.2 µM), for the others: at the highest dose activity change, negative = growth inhibition, most hits filed as inhibitors; hit rate 15% among 420,000; AID 686978, 2013; note: nearly all actives have a fitted effect of over 55% in size
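Chicken DT40 Tdp1-/- cells complemented with human TDP1, screened without camptothecin (DMSO vehicle only), 400 cells/well. Compounds pin-transferred, cells incubated at 37 °C for at least 48 hr. Growth read as ATP-dependent luminescence (CellTiter-Glo, 30 min at RT).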
HT1080 IDH1KD tx: qHTS for induction of synthetic lethality in tumor cells producing 2HG: qHTS for the HT-1080-IDH1KD cell line | HT-1080 IDH1 knockdown viability, ATP luminescence, 48 h | Potency, µM (doses to about 46.1 µM), for the others: at the highest dose activity, negative = toxicity, usual class: cytotoxic | hit rate 2% among 360,000;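 note: 0% = DMSO wells and -100% = cell-free medium wells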
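IDH1KD HT-1080 cells, 750/well, RPMI + 5% FBS; compound pinned after 2 h settling; 48 h, 37 °C; CellTiter-Glo luminescence; % activity normalised to DMSO and no-cell wells; curves fitted, classed by r2 and efficacy.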
HT1080-NT tox: qHTS for induction of synthetic lethality in tumor cells producing 2HG: qHTS for the HT-1080-NT fibrosarcoma cell line; AID 686970, 2013; Potency, µM (doses to about 46.1 µM), for inactives: at the top dose activity, negative = less viability, most hits filed as cytotoxic; hit rate 1.6% among 360,000; HT-1080-NT fibrosarcoma viability, CellTiter-Glo ATP luminescence, 48 h;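 note: NT is the 2HG producing partner of a matched IDH1 knockdown line; 0% = DMSO-treated cells and -100% = media-only wells without cells; nearly all actives have a fitted effect of over 55% in size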
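HT-1080-NT fibrosarcoma cells (2HG-overproducing), 750 cells/well in RPMI with 5% FBS, dosed after 2 h and incubated 48 h at 37C. CellTiter-Glo luminescence normalized to DMSO and no-cell wells; concentration-response curves fitted and classed.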
TDP1 cell CPT: qHTS for Inhibitors of human tyrosyl-DNA phosphodiesterase 1 (TDP1): qHTS in cells in presence of CPT | chicken DT40 Tdp1-/-;hTDP1 cells + 20 nM CPT, ATP luminescence, 48 h | Potency, µM (doses to about 46.2 µM), for the others: at the top dose activity change, negative = growth inhibition, hits mostly inhibitors | hit rate 12% among 420,000 | AID 686979, 2013; note: nearly all actives have a fitted effect of over 55% in size
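Cell growth measured by CellTiter-Glo luminescence after a minimum 48 h, 37 C compound exposure with 20 nM CPT in Tdp1-knockout DT40 cells stably expressing hTDP1, seeded 400/well; qHTS titration format.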
The depositor's hits bear a star; i = inactive; ? = inconclusive; · = no result shown; [ ] = another dose, or the depositor's remark. Sampled rows, rich in hits. Any-hit rate of the full collection: about 19%. Calls come from the whole dose curve; as a rule, active = well fitted curve in the direction sought with a large enough effect; inconclusive = small, poorly fitted or top-dose-only effect, or another doubt; inactive = no such curve, though single readings can be large; an effect the other way counts as inactive or inconclusive. Unless noted, % is set by controls: 0 for no effect and ±100 for the full control effect; potency is the fitted concentration of half-maximal effect.

SMILES	KB-3-1 tox	KB-V1 MDR tox	DT40 TDP1 no CPT	HT1080 IDH1KD tx	HT1080-NT tox	TDP1 cell CPT
CCOC(=O)[C@]12Cc3c(cc(OC)c(OC)c3OC)[C@H]1N(Cc1ccccc1)C(=O)c1cc(OC)ccc12	4.6µM*	?	13µM*	?	18µM*	?
COCCNc1nc(-c2ccccc2C)nc2ccccc12	·	·	18µM*	·	·	?
Cc1ccc(-n2c(C)cc(/C=N/NC(=O)CC3(C)OCCO3)c2C)cc1	i	i	?	-9%	-13%	?
COc1ccc(CCNc2ccncn2)cc1	i	i	15µM*	-5%	-2%[9.24 µM]	9.2µM*
CCN(C1CCCCC1)S(=O)(=O)c1cc(C)ccc1OC	i	i	18µM*	-14%	-10%	?
COc1ccc2c(CC(=O)Nc3ccc4nc(N5CCOCC5)sc4c3)coc2c1	?	i	?	4%	3%	?
Cc1cccc2c1-c1sc(C(=O)N3CCN(c4ccc(F)cc4)CC3)cc1CO2	i	i	3%	·	·	3%
O=C(OCc1ccccc1Cl)c1ccc(-c2nnn(Cc3ccccc3Cl)n2)cc1	i	i	·	·	·	·
Cc1oc(=O)cc(OCc2ccccc2)c1C	i	i	-28%	15%	7%	?
COc1ccc(-c2csc3nc(C)nc(N4CCC(C)CC4)c23)cc1OC	?	?	18µM*	?	18µM*	21µM*
Cc1ccc(-n2c(=O)c3ccc(C(=O)NCc4ccco4)cc3n(CC(=O)Nc3ccccc3C(F)(F)F)c2=O)cc1	i	?	1%	·	·	-1%
C=CCc1ccccc1OCC(O)CNC (configuration not stated)	i	i	-25%	-1%	0%	4%
CC(=O)NC(c1ccc(C)cc1)c1cc([N+](=O)[O-])c2cccnc2c1O (configuration not stated)	?	?	15µM*	?	?	5.8µM*
COC(=O)N1CCCCC1c1cc(C(=O)NCc2ccccc2)no1 (configuration not stated)	i	i	0%	17%	25%	-7%
O=S1(=O)CCN(C2CCCCCC2)CC1	i	i	-14%	-7%	-2%	-9%
COc1ccc(C(O)c2nccn2Cc2ccccc2)cc1 (configuration not stated)	i	i	-14%	2%	-1%	-29%
COC(=O)[C@@H]1CCCN1Cc1ccc2c(c1)CN(Cc1coc3ccc(C)cc3c1=O)CCO2	·	·	?	·	·	-1%[9.04 µM]
Nc1nc2cc(S(=O)(=O)N3CCOCC3)ccc2o1	i	i	?	7%	18%	23µM*
CC(=O)c1ccc(-c2ccc(C(=O)N(C)c3c(N)n(Cc4ccccc4)c(=O)[nH]c3=O)o2)cc1	i	i	4%	1%	-2%	3%
O=[N+]([O-])c1cc(/C=N/N2CCN(C3c4ccccc4-c4ccccc43)CC2)ccc1Cl	21µM*	?	?	22%	-1%	-11%
COc1cccc(OC)c1OCCCCN1CCC(Cc2ccccc2)CC1	?	?	18µM*	?	?	?
Cc1cc(C)cc(C(=O)NC(=S)Nc2ccc3c(c2)OCCO3)c1	i	4.6µM*	?	10%	-3%	16µM*
Cc1ccc(N/C=C/C(=O)c2sc(-c3ccccc3)nc2C)cc1	?	?	23µM*	?	?	?
COc1ccc(-c2ccc(C(=O)N3CCOCC3)c3occc23)c(C)c1	i	i	18µM*	?	-14%	15µM*
CN(Cc1ccccc1)C(=O)CSc1nc(-c2ccc(F)cc2)cc(C(F)(F)F)n1	?	?	15µM*	·	·	21µM*
SMILES	KB-3-1 tox	KB-V1 MDR tox	DT40 TDP1 no CPT	HT1080 IDH1KD tx	HT1080-NT tox	TDP1 cell CPT
Cc1cccc(-c2ccc(NC(=O)C3CCN(CC4CC4)CC3)cc2)c1	i	i	18µM*	?	21µM*	?
NS(=O)(=O)c1cccc(NC(=O)c2ccccc2NS(=O)(=O)c2ccc(F)cc2)c1	i	i	-2%	0%	0%	11%
CCN1CCC(O)(/C=C/c2ccc(C(C)C)cc2)C(C(=O)/C=C/c2ccc(C(C)C)cc2)C1 (configuration not stated)	?	?	23µM*	21µM*	?	15µM*
O=C(Nc1nnc(-c2ccc3c(c2)CCCC3)o1)c1c(F)cccc1F	i	?	-19%	-24%	-14%	10%
COc1ccc(OC)c(CNc2sc3c(c2C(=O)Nc2cc(OC)ccc2OC)CCCC3)c1	i	i	?	·	·	?
C/C(CCc1ccc2c(c1)OCO2)=N\NC(=S)NC(C)C	i	i	16µM*	1%	-4%	18µM*
CC1(C)CC(N2CCN(c3ccccc3)CC2)=CC(=[N+]2CCCC2)C1	12µM*	i	0.23µM*	14µM*	1.1µM*	0.18µM*
Cc1ccc(S(=O)(=O)N(C)Cc2nc(-c3ccc(Br)cc3)no2)cc1	?	i	18µM*	-15%	2%	?
Cc1cccc(NC(=O)CCCn2c(C)c3cnn(-c4ccccc4)c(=O)c3c2C)c1C	i	i	?	·	·	21µM*
COC(=O)c1cc2oc3ccccc3c2n1Cc1cccc(C)c1	i	i	?	·	·	-27%
COC(=O)c1cc2oc(C)cc2n1Cc1cccc(Cl)c1	i	i	?	·	·	?
